hcDAF-12 act: H. contortus DAF-12 activation, primary screen. actives 1.4% (n = 370,000). AID 652067. activation, % at 6.8 µM. HEK293 hcDAF-12 lit1-tk-luc reporter, luminescence; 0% DMSO, 100% Δ7-dafachronic acid;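 active = activation above the mean of all tested compounds plus 3 SD, cut at about 5.5% in these data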;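 note: 100% = response to 3 µM Δ7-dafachronic acid high control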
esBAF inh: inhibitors of esBAF chromatin remodeling in mouse ES cells | reporter increase, % at 12.5 µM | actives 2% (n = 350,000) | Bmi1-luciferase knock-in reporter, 24 h; 100% = twice the neutral-well signal; in the data active = activation above about 40%;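 note: 0% = median of the plate's neutral control wells and 100% = double that signal; a rise in the Bmi1 reporter signal indicates esBAF inhibition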
hgDAF12 agonist: agonists of H. glycines DAF-12 nuclear receptor | HEK293 GAL4-hgDAF12 UAS-luciferase reporter, agonist luminescence; normalized to butyrate control | activation, % at 6.8 µM | actives 1.8% (n = 370,000) | AID 687014;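 active = activation above a cutoff set at the mean of all screened compounds plus 3 SD, cut at about 10% in these data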;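 note: 0% = DMSO wells and 100% = sodium butyrate wells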
Wnt act: activators of Wnt/beta-catenin signaling. activation, % at 9.35 µM. Wnt/beta-catenin reporter cell assay, activator, plate reader. actives 1.2% (n = 300,000). AID 743398; in the data active = activation above about 30%, passing the limit was not always enough;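 note: 0% = neutral control wells and 100% = positive control wells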
ssDAF12 agonist: activates DAF-12 receptor from parasite S. stercoralis; HEK293 ssDAF-12/GRIP1 lit1-tk-luc reporter, luminescence; % of 3 µM dafachronic acid response; activation, % at 6.8 µM; actives 1% (n = 370,000); AID 652126;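 active = activation above the mean over all tested compounds plus 3 SD, cut at about 0.9% in these data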;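 note: 0% = DMSO-only wells and 100% = 3 µM delta7-dafachronic acid wells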
DAX1 inh: inhibitors of DAX1 repression of SF-1 activated StAR promoter; HEK293T StAR-luciferase reporter, SF-1/DAX-1 repression relief; inhibition, % at 6.8 µM; actives 1.1% (n = 370,000); AID 652010;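 active = inhibition above the mean over all tested compounds plus 3 SD, cut at about 3.6% in these data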;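 note: 0% = DAX-1 cells with DMSO and 100% = cells lacking DAX-1 with DMSO; higher inhibition means more luminescence from relief of DAX-1 repression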
Starred values were filed as active, the others as inactive; . = no result given. An excerpt weighted towards active compounds, which were near 4.2% of everything screened.

SMILES	hcDAF-12 act	esBAF inh	hgDAF12 agonist	Wnt act	ssDAF12 agonist	DAX1 inh
COc1ccc(C(=O)Nc2ccc3c(c2)Cc2ccccc2-3)cc1	2	8	0	.	0	0
O=C(Nc1nc2c(s1)CCCC2)c1cccnc1	.	.	.	22	.	.
C[C@H]1CN([C@@H](C)CO)C(=O)Cc2cc(NC(=O)Nc3ccc(F)cc3)ccc2O[C@@H]1CN(C)C(=O)Nc1ccccc1	.	-3	.	.	.	.
Cc1c(C(=O)Nc2nnc(C3CC3)s2)oc2ccccc12	6.4*	53*	11*	45*	1	2
COc1cc(Cl)ccc1OCc1cc(C(=O)N(C)CCc2cnn(C)c2)no1	6.1*	88*	12*	26	0	3
COc1ccc(CN(C)C[C@H]2Oc3ccc(NC(=O)Cc4ccccc4)cc3C(=O)N([C@H](C)CO)C[C@H]2C)cc1	.	-4	.	.	.	.
COc1cc(/C=N/NC(=O)c2ccc(F)cc2)ccc1OC(=O)c1ccco1	0	.	6	1	-1	1
C[C@H]1CCCCO[C@@H](CN(C)Cc2ccncc2)[C@@H](C)CN([C@@H](C)CO)C(=O)c2cc(NC(=O)Nc3ccc4c(c3)OCO4)ccc2O1	.	80*	.	.	.	.
O=C(CNS(=O)(=O)c1c(Cl)cccc1Cl)N1CCCCCC1	2	8	7	0	1.0*	1
O=C1C=C(Nc2ccccc2C(=O)O)c2ccccc2C1=O	6.3*	-5	1	7	0	0
COc1cc(N=Nc2ccccc2C(=O)O)ccc1O	-2	-15	-2	7	-1	0
C[C@H](CO)N1C[C@H](C)[C@H](CN(C)C(=O)Nc2ccc3c(c2)OCO3)Oc2ccc(NC(=O)Cc3ccccc3)cc2C1=O	.	6	.	.	.	.
N/C(=N\OC(=O)c1cccc(Cl)c1)c1cccnc1	5	73*	11*	.	0	1
C[C@@H]1CN([C@@H](C)CO)C(=O)c2cc(NC(=O)c3ccncc3)ccc2O[C@@H](C)CCCCO[C@H]1CN(C)C(=O)C1CCCCC1	.	4	.	.	.	.
O=C(C[C@H]1C=C[C@H](NC(=O)Nc2ccc3c(c2)OCO3)[C@@H](CO)O1)NCc1ccc(F)cc1	.	-5	.	.	.	.
COc1ccc(-c2nc(-c3ccncc3)no2)cc1OC	3	63*	9	.	0	1
O=S(=O)(Cc1cc(-c2ccccc2Cl)no1)c1ccccc1	2	53*	6	-2	-1	2
C[C@@H]1CN([C@@H](C)CO)C(=O)Cc2cc(N(C)C)ccc2O[C@@H]1CN(C)C(=O)Nc1ccc(C(F)(F)F)cc1	.	-1	.	.	.	.
CCNC(=O)C[C@@H]1CC[C@@H]2[C@H](COc3ccc(NC(=O)Nc4c(C)noc4C)cc3C(=O)N2C)O1	.	-3	.	.	.	.
CO[C@@H]1CN(C)C(=O)c2ccc(NC(=O)C3CCC3)cc2OC[C@@H](C)N(Cc2nccs2)C[C@H]1C	.	0	.	.	.	.
COCCN(CC1CCCN(C2Cc3ccccc3C2)C1)C(=O)c1cccs1 (stereo not given)	4	17	0	-2	-1	1
C[C@H](CO)N1C[C@H](C)[C@@H](CN(C)C(=O)c2cnccn2)Oc2ncc(C#CCC3CCCC3)cc2C1=O	.	-5	.	.	.	.
O=C(C[C@H]1CC[C@@H](NC(=O)NC2CCCCC2)[C@@H](CO)O1)NCc1ccc(Cl)cc1	.	-2	.	.	.	.
Clc1cccc(Cc2c(-c3cccc(Br)c3)nc3c4ccccc4ccn23)c1	6.1*	.	3	-1	0	1
CCOC(=O)C1CCN(C(=O)CN2C(=O)NC3(CCCCC3)C2=O)CC1	0	1	-1	43*	-1	-1
COc1ccc([C@@H](C)NC(=O)c2ccc3oc(C(C)C)nc3c2)cc1	4	64*	9	18	-1	-1
Cc1cccc(OCC(=O)Nc2cccc(O)c2)c1	1	23	6	34*	-1	2
O=C(Nc1ncc(Cc2ccccc2)s1)C1COc2ccccc2O1 (stereo not given)	2	53*	11*	.	0	4.2*
Cc1ccc(C2C(C(=O)c3cccs3)=C(O)C(=O)N2c2cccc(C)n2)cc1 (stereo not given)	1	.	1	34*	-1	0
